Laboratory results as given in the supplement of paper PMC6555819.

Legend:
Assay in all cases: PBM binding z-score (relative to random genomic background probes); higher = stronger binding; sequences stand for … in GC…GCGATTGACAGCGTAGAATGAAGG
[1] = system: FXR:RXRa (NR concentration 270 nM, RXRa partner concentration 90 nM)
Method in brief: (§1)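 Regression normalization was applied to scanned fluorescence from custom Agilent 4×180K protein-binding microarrays. Before scanning, arrays were incubated 1 h with ligand-free nuclear receptor dimers, and binding was detected with antibodies against each partner (one per run). Binding z-scores use the random background probes as reference.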

[2] = system: LXRa:RXRa (NR concentration 270 nM, RXRa partner concentration 90 nM)
Method in brief: as §1

[3] = system: LXRa homodimer (NR concentration 270 nM)
Method in brief: as §1

[4] = system: LXRb:RXRa (NR concentration 270 nM, RXRa partner concentration 90 nM)
Method in brief: as §1

[5] = system: LXRb homodimer (NR concentration 270 nM)
Method in brief: as §1

[6] = system: PPARa:RXRa (NR concentration 270 nM, RXRa partner concentration 90 nM)
Method in brief: as §1

[7] = system: PPARg:RXRa (NR concentration 180 nM, RXRa partner concentration 90 nM)
Method in brief: as §1

[8] = system: PPARg:RXRa 270nM:90nM, anti-RXR (NR concentration 270 nM, RXRa partner concentration 90 nM)
Method in brief: as §1

[9] = system: PPARg:RXRa 30nM:10nM, anti-RXR (NR concentration 30 nM, RXRa partner concentration 10 nM)
Method in brief: as §1

[10] = system: PPARg:RXRa 90nM:30nM, anti-RXR (NR concentration 90 nM, RXRa partner concentration 30 nM)
Method in brief: as §1

Sequence	PBM binding z-score [1]	PBM binding z-score [2]	PBM binding z-score [3]	PBM binding z-score [4]	PBM binding z-score [5]	PBM binding z-score [6]	PBM binding z-score [7]	PBM binding z-score [8]	PBM binding z-score [9]	PBM binding z-score [10]
TCATCTAGGTAAACAGGTGAAAGTCCGTAAGTTA	1.02	0.956	0.17	1.04	0.174	2.4	3.14	3.94	3.92	3.86
GCAGACAGGTGAAACGCAGGTAACTTAGGGTGGC	0.0644	-0.18	-0.522	-0.226	-1.05	0.666	0.771	0.226	-0.508	-0.022
CGAACTAGGTCAGAACAGGGCAGTGAAGGATGAT	1.43	0.861	-0.154	0.436	-0.443	3.09	5.03	4.3	1.73	3.33
GTACCAAGGTGAATAGGTCGATGATGAGTAGGCG	0.682	0.499	-0.251	0.484	-0.293	1.89	1.69	1.53	0.803	1.28
ATCGAAAGGTCGACGAGGTGAGTAGACACCGTTT	4.89	3.41	-0.158	2.75	0.205	4.45	3.11	3.63	1.22	2.45
ATATGTAGGTTAAGGGCCATTCAGGTTGGTTCGC	0.756	0.989	0.305	0.911	0.0829	4.43	7.86	7.32	6.65	7.62
TCGAGTAGGTGAGGGGCATTCAGAATGGCGTCGA	0.283	-0.0871	-0.49	1.21	0.881	1.47	1.99	3.31	1.98	2.63
TAGACTAGGTCATGCGGGCCAGTATAGTGTCGGC	3.22	2.34	0.304	1.15	0.173	3.96	5.48	4.65	2.34	3.95
TTACCAAGGTGAGCTGAGGTCGTTGATCCAACTC	2.68	1.31	-0.429	0.771	-0.932	1.75	0.0695	0.731	-0.00962	0.482
TTACCAAGGTGAGCTGAGGTCGTTCATCCAACTC	1.08	1.32	0.0661	0.862	-1.08	1.68	0.347	1	0.0261	0.463
CCTCGGAGGACAAGAGGAGGTCAGAGCTGCCAGA	0.831	1.16	0.18	0.759	-0.815	1.62	0.27	-0.135	-0.865	-0.28
ACTATTAGTTGACTTAGGGCAAACGATACGACGC	0.00537	0.0216	0.165	0.185	0.529	0.325	1.17	0.319	0.276	0.322
TAGCATAGGTCAGATCGGGCCAGTATACGCTATA	3.66	2.95	-0.198	2.08	-0.138	3.38	1.65	1.67	0.311	1.05
CAAACTATGTCAAGAGGTCAAAGTCCGCTTCCCG	5.04	5.63	5.89	4.97	2.01	5.33	5.62	6.27	4.55	6
TCGAGTAGGTTACCAATGGCGCATTCAGCTTTCT	0.273	0.571	-0.489	0.382	-0.736	0.977	0.185	1.23	1.11	1.17
CATACAGGGTCAGCTAGGCCGGAGTAGGGACGGC	4.6	2.61	-0.304	1.86	0.54	3.9	2.9	2.96	0.304	1.69
CGTCCAAGGTCATAGGTGGTCAGTGAAGACAGAT	7.11	5.63	1.51	4	0.409	5.57	5.44	5.25	2.42	4.36
